In the supplement of paper PMC10127200:
Structures can show the parent of a compound that is named as a salt.

Key:
Test in all cases: Euclidean distance of Cell Painting phenotypic profile (signed KS, 77 features) to DMSO centroid (dimensionless distance); 5 or 10 uM (library dependent); higher = stronger phenotypic change vs DMSO (phenoactivity)
Details in all cases: 48 h
786-O = system: 786-O
Outline: (§1)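 Library compounds were applied at 10 or 5 uM, depending on the library, with 0.1% DMSO final, for 48 h to five cancer lines and a healthy fibroblast line. After staining, cells were imaged confocally at 20X across 9 fields per well, and Harmony extracted 77 features, each scored as a signed Kolmogorov-Smirnov statistic against vehicle wells on the same plate. Phenoactivity is the Euclidean distance between each profile and the median vehicle profile, with profiles first plate-position corrected, correlation-weighted and averaged over replicates at the top dose.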

A549 = system: A549
Outline: as §1

DU145 = system: DU145
Outline: as §1

FB = system: FB
Outline: as §1

HEPG2 = system: HEPG2
Outline: as §1

OVCAR4 = system: OVCAR4
Outline: as §1

## C#C[C@]1(O)CC[C@H]2[C@@H]3CCc4cc(OC5CCCC5)ccc4[C@H]3CC[C@@]21C [Quinestrol]
786-O
  Euclidean distance: 1.6
A549
  Euclidean distance: 1.26
DU145
  Euclidean distance: 1.69
FB
  Euclidean distance: 1.48
HEPG2
  Euclidean distance: 0.902
OVCAR4
  Euclidean distance: 1.67

## N[C@@H]1CCCCN(c2c(F)cc3c(=O)c(C(=O)O)cn(C4CC4)c3c2Cl)C1 [Besifloxacin HCl]
786-O
  Euclidean distance: 0.849
A549
  Euclidean distance: 1.19
DU145
  Euclidean distance: 0.808
FB
  Euclidean distance: 0.781
HEPG2
  Euclidean distance: 0.864
OVCAR4
  Euclidean distance: 0.585

## CC(=O)/N=c1/sc(S(N)(=O)=O)nn1C [Methazolamide]
786-O
  Euclidean distance: 1.32
A549
  Euclidean distance: 0.988
DU145
  Euclidean distance: 0.818
FB
  Euclidean distance: 0.885
HEPG2
  Euclidean distance: 0.858
OVCAR4
  Euclidean distance: 1.5

## Cc1onc(-c2ccccc2)c1-c1ccc(S(N)(=O)=O)cc1 [Valdecoxib]
786-O
  Euclidean distance: 1.12
A549
  Euclidean distance: 1.19
DU145
  Euclidean distance: 0.983
FB
  Euclidean distance: 1.21
HEPG2
  Euclidean distance: 0.509
OVCAR4
  Euclidean distance: 1.58

## C=C(C)[C@@H]1CC[C@]2(C(=O)O)CC[C@]3(C)[C@H](CC[C@@H]4[C@@]5(C)CC[C@H](O)C(C)(C)[C@@H]5CC[C@]43C)[C@@H]12 [Betulinic acid]
786-O
  Euclidean distance: 1
A549
  Euclidean distance: 0.893
DU145
  Euclidean distance: 0.693
FB
  Euclidean distance: 0.844
HEPG2
  Euclidean distance: 0.744
OVCAR4
  Euclidean distance: 0.866

## CCN[C@H]1CN(CCCOC)S(=O)(=O)c2sc(S(N)(=O)=O)cc21 [Brinzolamide]
786-O
  Euclidean distance: 1.5
A549
  Euclidean distance: 1.1
DU145
  Euclidean distance: 1.06
FB
  Euclidean distance: 1.48
HEPG2
  Euclidean distance: 0.663
OVCAR4
  Euclidean distance: 2.07

## CC(C)(C)NCC(O)c1ccc(O)c(CO)c1 (configuration not stated) [Salbutamol]
786-O
  Euclidean distance: 1.03
A549
  Euclidean distance: 0.738
DU145
  Euclidean distance: 1.09
FB
  Euclidean distance: 0.676
HEPG2
  Euclidean distance: 0.894
OVCAR4
  Euclidean distance: 0.709

## CC(C)(O)[C@H]1CC[C@@](C)([C@H]2[C@@H](O)C[C@@]3(C)[C@@H]4C[C@H](O[C@@H]5O[C@H](CO)[C@@H](O)[C@H](O)[C@H]5O)[C@H]5C(C)(C)[C@@H](O[C@@H]6OC[C@@H](O)[C@H](O)[C@H]6O)CC[C@@]56C[C@@]46CC[C@]23C)O1 [Astragaloside A]
786-O
  Euclidean distance: 4.07
A549
  Euclidean distance: 3.46
DU145
  Euclidean distance: 3.2
FB
  Euclidean distance: 2.61
HEPG2
  Euclidean distance: 2.19
OVCAR4
  Euclidean distance: 3.11

## CC(=O)N1C[C@H](O)C[C@H]1C(=O)O [Oxaceprol]
786-O
  Euclidean distance: 0.691
A549
  Euclidean distance: 0.845
DU145
  Euclidean distance: 0.785
FB
  Euclidean distance: 0.895
HEPG2
  Euclidean distance: 0.812
OVCAR4
  Euclidean distance: 1.28

## COc1ccc(-c2cc(=O)c3c(OC)c(OC)c(OC)c(OC)c3o2)cc1OC [Nobiletin]
786-O
  Euclidean distance: 0.695
A549
  Euclidean distance: 0.706
DU145
  Euclidean distance: 1
FB
  Euclidean distance: 0.95
HEPG2
  Euclidean distance: 1.47
OVCAR4
  Euclidean distance: 0.897

## CC(=O)Oc1ccccc1C(=O)O [Aspirin]
786-O
  Euclidean distance: 0.701
A549
  Euclidean distance: 0.531
DU145
  Euclidean distance: 0.625
FB
  Euclidean distance: 0.734
HEPG2
  Euclidean distance: 0.608
OVCAR4
  Euclidean distance: 0.816

## N[C@@H]1CCCC[C@H]1N.O=C([O-])C(=O)[O-].[Pt+2] [Eloxatin]
786-O
  Euclidean distance: 3.84
A549
  Euclidean distance: 3.01
DU145
  Euclidean distance: 1.15
FB
  Euclidean distance: 3.29
HEPG2
  Euclidean distance: 2.14
OVCAR4
  Euclidean distance: 3.55

## CS(=O)(=O)c1cccc(C[C@H](NC(=O)c2c(Cl)cc3c(c2Cl)CCN(C(=O)c2ccc4ccoc4c2)C3)C(=O)O)c1 [Lifitegrast]
786-O
  Euclidean distance: 1.08
A549
  Euclidean distance: 0.823
DU145
  Euclidean distance: 1.53
FB
  Euclidean distance: 1.16
HEPG2
  Euclidean distance: 0.431
OVCAR4
  Euclidean distance: 1.27

## C[C@H]1[C@H](C)CC[C@]2(C(=O)O[C@@H]3O[C@H](CO[C@@H]4O[C@H](CO)[C@@H](O[C@@H]5O[C@@H](C)[C@H](O)[C@@H](O)[C@H]5O)[C@H](O)[C@H]4O)[C@@H](O)[C@H](O)[C@H]3O)CC[C@]3(C)C(=CC[C@@H]4[C@@]5(C)C[C@@H](O)[C@H](O)[C@@](C)(CO)[C@@H]5[C@H](O)C[C@]43C)[C@H]12 [Madecassoside]
786-O
  Euclidean distance: 0.76
A549
  Euclidean distance: 0.636
DU145
  Euclidean distance: 0.932
FB
  Euclidean distance: 1.03
HEPG2
  Euclidean distance: 0.483
OVCAR4
  Euclidean distance: 1.28

## Cn1cc(/C=C2\C(=O)Nc3cccnc32)c2ccccc21
786-O
  Euclidean distance: 0.739
A549
  Euclidean distance: 1.41
DU145
  Euclidean distance: 1.16
FB
  Euclidean distance: 1.5
HEPG2
  Euclidean distance: 0.771
OVCAR4
  Euclidean distance: 1.53

## Cc1ncc([N+](=O)[O-])n1CCO [Metronidazole]
786-O
  Euclidean distance: 0.797
A549
  Euclidean distance: 0.775
DU145
  Euclidean distance: 0.948
FB
  Euclidean distance: 1.08
HEPG2
  Euclidean distance: 0.943
OVCAR4
  Euclidean distance: 1.6

## C#CCN[C@@H]1CCc2ccccc21 [Rasagiline Mesylate]
786-O
  Euclidean distance: 1.19
A549
  Euclidean distance: 0.608
DU145
  Euclidean distance: 0.782
FB
  Euclidean distance: 0.686
HEPG2
  Euclidean distance: 1.01
OVCAR4
  Euclidean distance: 1.18

## O=C(O[C@@H]1Cc2c(O)cc(O)cc2O[C@@H]1c1cc(O)c(O)c(O)c1)c1cc(O)c(O)c(O)c1 [(-)-Epigallocatechin Gallate]
786-O
  Euclidean distance: 0.998
A549
  Euclidean distance: 0.875
DU145
  Euclidean distance: 1.33
FB
  Euclidean distance: 1.39
HEPG2
  Euclidean distance: 1.17
OVCAR4
  Euclidean distance: 0.757

## COC(=O)c1cc(OC)c2c(c1-c1c(C(=O)OC)cc(OC)c3c1OCO3)OCO2 [Bifendate]
786-O
  Euclidean distance: 1.36
A549
  Euclidean distance: 1.51
DU145
  Euclidean distance: 0.627
FB
  Euclidean distance: 1.22
HEPG2
  Euclidean distance: 0.392
OVCAR4
  Euclidean distance: 1.35

## CC[C@@H]1C(=O)N(C)c2cnc(Nc3ccc(C(=O)NC4CCN(C)CC4)cc3OC)nc2N1C1CCCC1
786-O
  Euclidean distance: 3.46
A549
  Euclidean distance: 3.75
DU145
  Euclidean distance: 3.25
FB
  Euclidean distance: 3.72
HEPG2
  Euclidean distance: 2.48
OVCAR4
  Euclidean distance: 3.25

## O=C(c1cn(Cc2cncn2Cc2ccc(Br)cc2)cc1-c1cccc2ccccc12)N1CCOCC1
786-O
  Euclidean distance: 2.26
A549
  Euclidean distance: 2.37
DU145
  Euclidean distance: 1.56
FB
  Euclidean distance: 2.75
HEPG2
  Euclidean distance: 1.15
OVCAR4
  Euclidean distance: 1.92

## O=c1ccn([C@@H]2O[C@H](CO)[C@@H](O)[C@H]2O)c(=O)[nH]1 [Uridine]
786-O
  Euclidean distance: 1.22
A549
  Euclidean distance: 0.801
DU145
  Euclidean distance: 0.955
FB
  Euclidean distance: 0.869
HEPG2
  Euclidean distance: 1.9
OVCAR4
  Euclidean distance: 0.863

## Cc1nc2n(c(=O)c1CCN1CCC(c3noc4cc(F)ccc34)CC1)CCCC2O (configuration not stated) [Paliperidone]
786-O
  Euclidean distance: 0.901
A549
  Euclidean distance: 0.427
DU145
  Euclidean distance: 0.828
FB
  Euclidean distance: 0.783
HEPG2
  Euclidean distance: 0.494
OVCAR4
  Euclidean distance: 0.895

## Cc1ccc(S(=O)(=O)OCC(=O)Nc2ccc(C(=O)O)c(O)c2)cc1
786-O
  Euclidean distance: 1.33
A549
  Euclidean distance: 1.22
DU145
  Euclidean distance: 1.04
FB
  Euclidean distance: 0.948
HEPG2
  Euclidean distance: 0.793
OVCAR4
  Euclidean distance: 1.47

## OCC1OC(OC2OC(CO)C(O)C(O)C2O)C(O)C(O)C1O [D-(+)-Trehalose Anhydrous]
786-O
  Euclidean distance: 1.42
A549
  Euclidean distance: 1.05
DU145
  Euclidean distance: 1.04
FB
  Euclidean distance: 1.26
HEPG2
  Euclidean distance: 0.946
OVCAR4
  Euclidean distance: 0.855

## Nc1c2c(nc3ccccc13)CCCC2 [Tacrine HCl]
786-O
  Euclidean distance: 0.888
A549
  Euclidean distance: 0.485
DU145
  Euclidean distance: 0.636
FB
  Euclidean distance: 1.21
HEPG2
  Euclidean distance: 0.472
OVCAR4
  Euclidean distance: 1.16

## O=C(O)c1ccc(Nc2ncc3c(n2)-c2ccc(Cl)cc2C(c2c(F)cccc2F)=NC3)cc1
786-O
  Euclidean distance: 2.83
A549
  Euclidean distance: 3.8
DU145
  Euclidean distance: 2.7
FB
  Euclidean distance: 2.34
HEPG2
  Euclidean distance: 3.27
OVCAR4
  Euclidean distance: 3.07
